# Reference: PubChem BioAssay (NCATS)
# Results filed as inconclusive are left out. Where a call stands in place of a potency, no number is given. The source made the active and inactive calls. Calls follow the shape of the dose curve; as a rule, active = well fitted inhibition curve with a large enough effect; inconclusive = small, poorly fitted or top-dose-only effect; inactive = flat fitted curve, though single readings scatter.
# Target: Aldehyde dehydrogenase, mitochondrial (Homo sapiens) (UniProt P05091)
# Experiment: qHTS for Inhibitors of the Aldehyde Dehydrogenase Family (ALDH2) Primary screen (AID 2061308); also: nearly all actives have a fitted effect of over 55% in size
# Settings: ALDH2 enzyme inhibition qHTS, 1536-well; series mostly up to 56 µM
row,SMILES,Potency
1,COc1cc(C2OCC3C(c4ccc(OC5OC(CO)C(O)C(O)C5O)c(OC)c4)OCC23)ccc1O (stereo not given),inactive
2,O=C(/C=C/c1ccc(O)cc1)O[C@H]1[C@@H]2C=CO[C@@H](O[C@@H]3O[C@H](CO)[C@@H](O)[C@H](O)[C@H]3O)[C@@H]2[C@@]2(CO)O[C@@H]12,inactive
3,O=C(OC[C@H]1O[C@H](O[C@]2(CO)O[C@H](CO)[C@@H](O)[C@@H]2O)[C@H](O)[C@@H](O)[C@@H]1O)c1ccccc1,inactive
4,C=C1C(=O)O[C@H]2CC(=C)[C@H]3CC[C@@](C)(O)[C@@H]3CC12 (stereo not given in full),inactive
5,COc1cc2ncnc(Nc3ccc(O)cc3)c2cc1OC,inactive
